The source of these data is paper PMC11006913.

Changes are numbered by the printed parent chain.

Common to all, as to test: PBM; 200 nM protein, PBS
What all share (conditions): dsDNA, one strand shown

For experiment [1], the target named is T1, SIX6 (Homo sapiens, UniProt O95475 114-200, L167I).
T1 sequence: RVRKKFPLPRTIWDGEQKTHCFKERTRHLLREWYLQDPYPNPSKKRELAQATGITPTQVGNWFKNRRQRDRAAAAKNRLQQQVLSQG

Experiment [2] deals with T2, SIX6 (Homo sapiens, UniProt O95475 114-200, T165P).
T2 sequence: T1 sequence with T52P, I54L

Experiment [3] addresses T3, SIX6 (Homo sapiens, UniProt O95475 114-200, L167M).
T3 sequence: T1 sequence with I54M

The target of experiment [4] is T4, SIX6 (Homo sapiens, UniProt O95475 114-200, T165G).
T4 sequence: T1 sequence with T52G, I54L

The target in experiment [5] is T5, SIX6 (Homo sapiens, UniProt O95475 114-200, T165A).
T5 sequence: T1 sequence with T52A, I54L

Experiment [6] has as its target T6, SIX6 (Homo sapiens, UniProt O95475 114-200, L143V).
T6 sequence: T1 sequence with L30V, I54L

Experiment [7] concerns the target T7, SIX6 (Homo sapiens, UniProt O95475 114-200, H141N).
T7 sequence: T1 sequence with H28N, I54L

The target in experiment [8] is T8, SIX6 (Homo sapiens, UniProt O95475 114-200, L143I).
T8 sequence: T1 sequence with L30I, I54L

The target of experiment [9] is T9, SIX6 (Homo sapiens, UniProt O95475 114-200).
T9 sequence: T1 sequence with I54L

The target in experiment [10] is T10, SIX6 (Homo sapiens, UniProt O95475 114-200, L143M).
T10 sequence: T1 sequence with L30M, I54L

For experiment [11], the target named is T11, SIX6 (Homo sapiens, UniProt O95475 114-200, T139Q).
T11 sequence: T1 sequence with T26Q, I54L

The target in experiment [12] is T12, SIX6 (Homo sapiens, UniProt O95475 114-200, L167V).
T12 sequence: T1 sequence with I54V

Experiment [13] concerns the target T13, SIX6 (Homo sapiens, UniProt O95475 114-200, T165I).
T13 sequence: T1 sequence with T52I, I54L

GGGTGTCA: the binding signal with SIX6 [1] is 10.4 upbm affinity estimate (log intensity, higher = more binding, comparable within an allelic series); with SIX6 [2], 9.2 upbm affinity estimate (log intensity, higher = more binding, comparable within an allelic series); in the experiment with SIX6 [3], 9.79 upbm affinity estimate (log intensity, higher = more binding, comparable within an allelic series); with SIX6 [4], 11.1 upbm affinity estimate (log intensity, higher = more binding, comparable within an allelic series); with SIX6 [5] it was 11.1 upbm affinity estimate (log intensity, higher = more binding, comparable within an allelic series).

As to GACGGATA, the binding signal with SIX6 [1] is 10.2 upbm affinity estimate (log intensity, higher = more binding, comparable within an allelic series); with SIX6 [6] it was 9.77 upbm affinity estimate (log intensity, higher = more binding, comparable within an allelic series); with SIX6 [7] it was 10.1 upbm affinity estimate (log intensity, higher = more binding, comparable within an allelic series); in the experiment with SIX6 [2], 9.43 upbm affinity estimate (log intensity, higher = more binding, comparable within an allelic series); in the experiment with SIX6 [8], 9.79 upbm affinity estimate (log intensity, higher = more binding, comparable within an allelic series); in the experiment with SIX6 [9], 10.2 upbm affinity estimate (log intensity, higher = more binding, comparable within an allelic series).

With ATACAGAT, the binding signal with SIX6 [1] was 10.7 upbm affinity estimate (log intensity, higher = more binding, comparable within an allelic series); with SIX6 [7], 10.6 upbm affinity estimate (log intensity, higher = more binding, comparable within an allelic series); with SIX6 [2] it was 10 upbm affinity estimate (log intensity, higher = more binding, comparable within an allelic series); with SIX6 [3], 10.5 upbm affinity estimate (log intensity, higher = more binding, comparable within an allelic series); with SIX6 [10], 10.7 upbm affinity estimate (log intensity, higher = more binding, comparable within an allelic series); with SIX6 [8] it was 10.3 upbm affinity estimate (log intensity, higher = more binding, comparable within an allelic series). For the same sequence, the binding signal with SIX6 [4] was 10.7 upbm affinity estimate (log intensity, higher = more binding, comparable within an allelic series); with SIX6 [11], 10.8 upbm affinity estimate (log intensity, higher = more binding, comparable within an allelic series); with SIX6 [5], 10.5 upbm affinity estimate (log intensity, higher = more binding, comparable within an allelic series); with SIX6 [12] it was 10.5 upbm affinity estimate (log intensity, higher = more binding, comparable within an allelic series); with SIX6 [9] it was 10.6 upbm affinity estimate (log intensity, higher = more binding, comparable within an allelic series); with SIX6 [13], 10.5 upbm affinity estimate (log intensity, higher = more binding, comparable within an allelic series).

On to ACAATACT, for which the binding signal is 10.3 upbm affinity estimate (log intensity, higher = more binding, comparable within an allelic series) in the experiment with SIX6 [1]; 10.2 upbm affinity estimate (log intensity, higher = more binding, comparable within an allelic series) with SIX6 [7]; 10.2 upbm affinity estimate (log intensity, higher = more binding, comparable within an allelic series) with SIX6 [3]; 10.4 upbm affinity estimate (log intensity, higher = more binding, comparable within an allelic series) in the experiment with SIX6 [10]; 10.1 upbm affinity estimate (log intensity, higher = more binding, comparable within an allelic series) in the experiment with SIX6 [8]; 10.3 upbm affinity estimate (log intensity, higher = more binding, comparable within an allelic series) in the experiment with SIX6 [4]. The binding signal in the experiment with SIX6 [11] was 10.5 upbm affinity estimate (log intensity, higher = more binding, comparable within an allelic series); in the experiment with SIX6 [5] it was 10.3 upbm affinity estimate (log intensity, higher = more binding, comparable within an allelic series); in the experiment with SIX6 [12], 10.2 upbm affinity estimate (log intensity, higher = more binding, comparable within an allelic series); with SIX6 [9], 10.2 upbm affinity estimate (log intensity, higher = more binding, comparable within an allelic series); with SIX6 [13], 10.2 upbm affinity estimate (log intensity, higher = more binding, comparable within an allelic series).

Regarding ATTATCCG, the binding signal with SIX6 [1] is 10.4 upbm affinity estimate (log intensity, higher = more binding, comparable within an allelic series); with SIX6 [7], 10.3 upbm affinity estimate (log intensity, higher = more binding, comparable within an allelic series); in the experiment with SIX6 [2], 9.7 upbm affinity estimate (log intensity, higher = more binding, comparable within an allelic series); in the experiment with SIX6 [3] it was 10.2 upbm affinity estimate (log intensity, higher = more binding, comparable within an allelic series); in the experiment with SIX6 [10], 10.3 upbm affinity estimate (log intensity, higher = more binding, comparable within an allelic series); in the experiment with SIX6 [8], 9.95 upbm affinity estimate (log intensity, higher = more binding, comparable within an allelic series). For the same sequence, the binding signal is 10.2 upbm affinity estimate (log intensity, higher = more binding, comparable within an allelic series) with SIX6 [4]; 10.4 upbm affinity estimate (log intensity, higher = more binding, comparable within an allelic series) with SIX6 [11]; 10.2 upbm affinity estimate (log intensity, higher = more binding, comparable within an allelic series) with SIX6 [5]; 10.2 upbm affinity estimate (log intensity, higher = more binding, comparable within an allelic series) in the experiment with SIX6 [12]; 10.3 upbm affinity estimate (log intensity, higher = more binding, comparable within an allelic series) with SIX6 [9]; 10.2 upbm affinity estimate (log intensity, higher = more binding, comparable within an allelic series) with SIX6 [13].

Consider CGGATAAA, for which the binding signal was 10.4 upbm affinity estimate (log intensity, higher = more binding, comparable within an allelic series) with SIX6 [1]; 10.3 upbm affinity estimate (log intensity, higher = more binding, comparable within an allelic series) with SIX6 [7]; 9.86 upbm affinity estimate (log intensity, higher = more binding, comparable within an allelic series) with SIX6 [2]; 10.4 upbm affinity estimate (log intensity, higher = more binding, comparable within an allelic series) with SIX6 [3]; 10.5 upbm affinity estimate (log intensity, higher = more binding, comparable within an allelic series) with SIX6 [10]; 10 upbm affinity estimate (log intensity, higher = more binding, comparable within an allelic series) with SIX6 [8]. The binding signal in the experiment with SIX6 [5] is 10.3 upbm affinity estimate (log intensity, higher = more binding, comparable within an allelic series); with SIX6 [12], 10.2 upbm affinity estimate (log intensity, higher = more binding, comparable within an allelic series); with SIX6 [9] it was 10.4 upbm affinity estimate (log intensity, higher = more binding, comparable within an allelic series); with SIX6 [13], 10.3 upbm affinity estimate (log intensity, higher = more binding, comparable within an allelic series).

For the sequence TATAACCA, the binding signal was 10.1 upbm affinity estimate (log intensity, higher = more binding, comparable within an allelic series) in the experiment with SIX6 [1]; 10.1 upbm affinity estimate (log intensity, higher = more binding, comparable within an allelic series) in the experiment with SIX6 [7]; 10.2 upbm affinity estimate (log intensity, higher = more binding, comparable within an allelic series) in the experiment with SIX6 [3]; 10.2 upbm affinity estimate (log intensity, higher = more binding, comparable within an allelic series) with SIX6 [4]; 10.1 upbm affinity estimate (log intensity, higher = more binding, comparable within an allelic series) with SIX6 [9].

Take AAGGTATC: the binding signal with SIX6 [1] is 11.1 upbm affinity estimate (log intensity, higher = more binding, comparable within an allelic series); with SIX6 [7], 11 upbm affinity estimate (log intensity, higher = more binding, comparable within an allelic series).

In the case of CTGACACC, the binding signal with SIX6 [1] was 10.3 upbm affinity estimate (log intensity, higher = more binding, comparable within an allelic series); with SIX6 [3] it was 9.83 upbm affinity estimate (log intensity, higher = more binding, comparable within an allelic series); with SIX6 [5], 11.1 upbm affinity estimate (log intensity, higher = more binding, comparable within an allelic series).

For the sequence CATATCAA, the binding signal was 11.2 upbm affinity estimate (log intensity, higher = more binding, comparable within an allelic series) with SIX6 [1]; 11.1 upbm affinity estimate (log intensity, higher = more binding, comparable within an allelic series) with SIX6 [7]; 11.2 upbm affinity estimate (log intensity, higher = more binding, comparable within an allelic series) with SIX6 [4]; 11.2 upbm affinity estimate (log intensity, higher = more binding, comparable within an allelic series) in the experiment with SIX6 [5]; 10.9 upbm affinity estimate (log intensity, higher = more binding, comparable within an allelic series) with SIX6 [12]; 11 upbm affinity estimate (log intensity, higher = more binding, comparable within an allelic series) with SIX6 [13].

Turning to AGTATCAA, the binding signal with SIX6 [1] is 11.1 upbm affinity estimate (log intensity, higher = more binding, comparable within an allelic series); with SIX6 [7], 11.1 upbm affinity estimate (log intensity, higher = more binding, comparable within an allelic series); with SIX6 [4], 11.1 upbm affinity estimate (log intensity, higher = more binding, comparable within an allelic series); with SIX6 [5], 11.1 upbm affinity estimate (log intensity, higher = more binding, comparable within an allelic series).

As for CGGTGTCA, the binding signal in the experiment with SIX6 [1] was 10.3 upbm affinity estimate (log intensity, higher = more binding, comparable within an allelic series); with SIX6 [2], 9.3 upbm affinity estimate (log intensity, higher = more binding, comparable within an allelic series); with SIX6 [3] it was 9.76 upbm affinity estimate (log intensity, higher = more binding, comparable within an allelic series); with SIX6 [5] it was 11.1 upbm affinity estimate (log intensity, higher = more binding, comparable within an allelic series).

As to GTATCTTA, the binding signal is 10.7 upbm affinity estimate (log intensity, higher = more binding, comparable within an allelic series) in the experiment with SIX6 [1]; 10.7 upbm affinity estimate (log intensity, higher = more binding, comparable within an allelic series) with SIX6 [7]; 9.9 upbm affinity estimate (log intensity, higher = more binding, comparable within an allelic series) with SIX6 [2]; 10.3 upbm affinity estimate (log intensity, higher = more binding, comparable within an allelic series) in the experiment with SIX6 [3]; 10.5 upbm affinity estimate (log intensity, higher = more binding, comparable within an allelic series) with SIX6 [10]; 10.2 upbm affinity estimate (log intensity, higher = more binding, comparable within an allelic series) with SIX6 [8]. Besides, the binding signal in the experiment with SIX6 [4] is 10.8 upbm affinity estimate (log intensity, higher = more binding, comparable within an allelic series); with SIX6 [11], 11 upbm affinity estimate (log intensity, higher = more binding, comparable within an allelic series); in the experiment with SIX6 [5], 10.6 upbm affinity estimate (log intensity, higher = more binding, comparable within an allelic series); with SIX6 [12] it was 10.6 upbm affinity estimate (log intensity, higher = more binding, comparable within an allelic series); in the experiment with SIX6 [9], 10.5 upbm affinity estimate (log intensity, higher = more binding, comparable within an allelic series); in the experiment with SIX6 [13], 10.5 upbm affinity estimate (log intensity, higher = more binding, comparable within an allelic series).
